Experimental findings from PubChem BioAssay (EPA / NIEHS) are described below.

Molecules are shown by their SMILES. Results filed as inconclusive are left out. Active and inactive are the calls of the source. The calls were made as follows, unless noted: active = hit-call score of the fitted dose curve at least 0.9, where 1 is the maximum; inactive = score below 0.9.

Experiment [1] is described as follows: APR_HepG2_CellCycleArrest_1hr: Apredica 1-hour HepG2 Assay for Cell Cycle Arrest (AID 2282666). The note with it: high-content imaging, actives raise or lower the signal. The gist of the method: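 Cell cycle arrest scored from nuclear DNA content (Hoechst 33342) using high-content imaging of fixed HepG2 cells after 1 h treatment across 0.39–200 uM, in duplicate. Gain or loss fitted relative to 0.5% DMSO.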

A short description of experiment [2]: ACEA_ER_80hr: ACEA Biosciences xCELLigence Real-Time Cell Analysis on Estrogen Receptor Agonism for Proliferation (AID 2282667; active = hit-call score of the fitted dose curve at least 0.9, where 1 is the maximum). The note with it: T47D proliferation, impedance (xCELLigence), 80 h. The essentials:
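Impedance readout (RT-CES) of T47D proliferation at 80 h post-dose; gain of signal vs DMSO baseline. Compounds: 8 conc, 1:4 serial, top 100 uM final, ≤0.5% DMSO; biological duplicate.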

Experiment [3] is described as follows: APR_HepG2_CellLoss_1hr: Apredica 1-hour HepG2 Assay for Cell Loss (AID 2282668).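 Also: curves fitted both ways against DMSO so gain or loss of cells counts.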 The note with it: high-content imaging. The gist of the method: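 Cell number comes from high-content imaging of Hoechst-labelled nuclei in fixed HepG2 cells. Cells were exposed for 1 h to ten concentrations from 0.39 to 200 uM in 0.5% DMSO. Gain or loss was fitted against DMSO controls.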

The nature of experiment [4]: APR_HepG2_MicrotubuleCSK_1hr: Apredica 1-hour HepG2 Assay for Microtubule CSK Stabilty (AID 2282669). The note with it: HepG2 microtubule cytoskeleton imaging, actives raise or lower the signal. The gist of the method:
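Alpha-tubulin immunofluorescence, imaged by automated high-content microscopy with Hoechst nuclear segmentation, measured cytoskeletal change after 1 h dosing of HepG2 at 0.39–200 uM in 0.5% DMSO. Activity fitted in both directions relative to DMSO.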

Experiment [5] can be described thus: APR_HepG2_NuclearSize_1hr: Apredica 1-hour HepG2 Assay for Nuclear Size (AID 2282670). The note with it: high-content imaging, actives raise or lower the signal. The gist of the method: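 Nuclear size measured by high-content imaging of Hoechst 33342 nuclear stain after formaldehyde fixation; human HepG2 line exposed 1 hr to compounds at 0.39–200 uM in 0.5% DMSO, with bidirectional curve fitting relative to DMSO.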

Experiment [6] can be described thus: APR_HepG2_MitoticArrest_1hr: Apredica 1-hour HepG2 Assay for Mitotic Arrest (AID 2282672). The note with it: high-content imaging, actives raise or lower the signal. The gist of the method:
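Ten-point concentration series (0.39 to 200 uM, duplicates, 0.5% v/v DMSO) applied to human HepG2 liver cells for 1 hr. High-content imaging of phospho-histone H3 and Hoechst-stained nuclei after fixation and permeabilization; DMSO-normalised bidirectional fit.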

Experiment [7] is described as follows: APR_HepG2_P-H2AX_1hr: Apredica 1-hour HepG2 Assay for H2AX Phosphorylation (AID 2282673). The note with it: high-content imaging, actives raise or lower the signal. The essentials: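 Phospho-H2A.x immunofluorescence (1:200, FITC secondary) plus Hoechst nuclear stain, quantified by high-content imaging in HepG2 after 1 hr compound exposure. Ten concentrations, 0.39 to 200 uM, in duplicate with 0.5% DMSO; fit both directions against DMSO.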

Experiment [8] in a line: APR_HepG2_MitoMass_1hr: Apredica 1-hour HepG2 Assay for Mitochondrial Mass (AID 2282674). The note with it: high-content imaging, actives raise or lower the signal. The essentials: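 Mitochondrial mass is taken from MitoTracker Red CMXRos (250 nM, 30 min, pre-fixation) fluorescence imaged at 20x in HepG2 cells. Exposure lasted 1 hr across ten concentrations, 0.39 to 200 uM, 0.5% DMSO; DMSO baseline, bidirectional fitting.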

Experiment [9] can be described thus: APR_HepG2_MitoMembPot_1hr: Apredica 1-hour HepG2 Assay for Mitochondrial Membrane Potential (AID 2282675). The note with it: imaging, actives raise or lower the signal. The essentials:
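Mitochondrial membrane potential read as MitoTracker Red CMXRos intensity by automated imaging of fixed HepG2 cells. Dye at 250 nM for 30 min pre-fixation; compounds 0.39 to 200 uM for 1 hour, duplicate wells, 0.5% DMSO.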

Experiment [10] can be described thus: APR_HepG2_p53Act_1hr: Apredica 1-hour HepG2 Assay for p53 Activation (AID 2282671). The note with it: high-content imaging, actives raise or lower the signal. The gist of the method:
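After 1 h exposure (0.39–200 uM, 0.5% DMSO final, duplicates), fixed HepG2 cells were labelled with anti-p53 antibody plus Hoechst nuclear stain. Fluorescence quantified by automated 20x imaging; changes fitted in both directions against DMSO.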

For the compound `CCOc1nc(C(Cl)(Cl)Cl)ns1`, the result in [1], in experiment [2], in experiment [3], in experiment [4], in experiment [5] and in experiment [6] was inactive. In addition, the call in [7] was inactive.
As for `COP(=O)(OC)O/C(C)=C/C(=O)N(C)C`, the compound was called inactive in experiment [1], in experiment [2], in [4], in experiment [5], in experiment [7] and in experiment [8].
A word on the AC50: it is the concentration giving half of the maximal activity seen. As to `O=C1C2CC=CCC2C(=O)N1SC(Cl)(Cl)Cl` (configuration not stated), the call in experiment [1], in experiment [2], in experiment [3], in experiment [4], in experiment [5] and in experiment [8] was inactive. In addition, the outcome in experiment [9] was inactive. Also, the AC50 in [7] is 81.7 µM (active).
Regarding `CSC(=O)c1c(C(F)F)nc(C(F)(F)F)c(C(=O)SC)c1CC(C)C`, the result in [2], in experiment [4], in experiment [5], in experiment [10], in experiment [7] and in experiment [9] was inactive.
Consider `CCOP(=O)(OCC)Oc1nc(Cl)c(Cl)cc1Cl`, for which the compound was called inactive in [2], in experiment [4], in experiment [5], in experiment [10], in [6] and in [7].
For `CCCCOCN(C(=O)CCl)c1c(CC)cccc1CC`, the compound was called inactive in experiment [2], in [4], in experiment [5], in [10], in experiment [6] and in experiment [7]. Moreover, the compound was called inactive in experiment [9].
As for `Nc1c(Cl)c(F)nc(OCC(=O)O)c1Cl`, the call in experiment [2], in experiment [4], in experiment [5], in experiment [7] and in experiment [9] was inactive.
For the compound `N#Cc1c(Cl)cccc1Cl`, the outcome in experiment [2], in [4], in experiment [5], in [6] and in experiment [7] was inactive.
`CC1(C)CCC(=Cc2ccc(Cl)cc2)C1(O)Cn1cncn1` (configuration not stated): the outcome in experiment [2], in experiment [4], in experiment [5], in [7] and in experiment [9] was inactive.
Turning to `OC(c1ccc(Cl)cc1)(c1ccc(Cl)cc1)C(Cl)(Cl)Cl`, the compound was called inactive in [2], in experiment [4] and in [6]. For the same compound, the half-maximal activity concentration (AC50) in experiment [5] was 110 µM (active); in experiment [10], 109 µM (active); in [7], 90.1 µM (active).
On to `CO/N=C(/C1=NOCCO1)c1ccccc1Oc1ncnc(Oc2ccccc2Cl)c1F`, for which the AC50 in experiment [2] is 10.5 µM (active). Also, the outcome in experiment [4], in experiment [5], in [7] and in [8] was inactive.
For the compound `C=CCOC(=O)C(C)(C)OC(=O)c1cc(-n2c(=O)cc(C(F)(F)F)n(C)c2=O)ccc1Cl`, the compound was classed as inactive in [2], in experiment [4], in experiment [5], in experiment [7] and in experiment [8].
For `Clc1nc(Cl)nc(Nc2ccccc2Cl)n1`, the compound was called inactive in experiment [2], in [4], in experiment [5], in [6], in [7] and in experiment [8].
Take `CC1(C)CON(Cc2ccccc2Cl)C1=O`: the result in [2], in [3], in experiment [4], in experiment [5] and in [7] was inactive.
Consider `O=P(O)(O)CCCl`, for which the compound was classed as inactive in [2], in experiment [3], in [4], in experiment [5], in experiment [6] and in [7].
Turning to `N#Cc1c[nH]cc1-c1cccc2c1OC(F)(F)O2`, the compound was called inactive in [2], in [4], in experiment [5], in [10], in experiment [6] and in [7]. Moreover, in [8], the compound was called inactive.
As for `CC(C)C1(C)N=C(c2ncccc2C(=O)O)NC1=O` (configuration not stated), the call in experiment [2], in [3], in experiment [4], in experiment [5], in experiment [10] and in [7] was inactive.
`COP(=S)(OC)SCn1nnc2ccccc2c1=O`: the compound was called inactive in experiment [2], in [3], in experiment [4], in experiment [5] and in [7].
For the compound `CCCC(=NOCC)C1=C(O)CC(CC(C)SCC)CC1=O` (configuration not stated), the outcome in experiment [2], in experiment [3], in experiment [4], in experiment [5], in experiment [7] and in experiment [8] was inactive. In addition, the result in [9] was inactive.
On to `Nc1c(Cl)c(Cl)nc(C(=O)O)c1Cl`, for which the outcome in experiment [2], in [3], in experiment [4], in experiment [5], in experiment [7] and in experiment [8] was inactive. In experiment [9], the outcome was inactive.
As for `COCC(C)N(C(=O)CCl)c1c(C)csc1C` (configuration not stated), the outcome in experiment [2], in [4], in experiment [5], in experiment [6], in experiment [7] and in [8] was inactive.
As for `CCNC(=O)NC(=O)C(C#N)=NOC`, the compound was classed as inactive in experiment [2], in experiment [3], in [4], in experiment [5], in experiment [6] and in experiment [7]. The compound was classed as inactive in [8] and in experiment [9].
On to `Cc1nc(N(C)C)nc(OC(=O)N(C)C)c1C`, for which the outcome in [2], in experiment [3], in experiment [4], in experiment [5], in [6] and in [7] was inactive.
On to `CC(C)NC(=O)N1CC(=O)N(c2cc(Cl)cc(Cl)c2)C1=O`, for which the compound was called inactive in experiment [2], in experiment [4], in experiment [5], in experiment [6] and in [7].
Regarding `CC(C)N1C(=O)c2ccccc2NS1(=O)=O`, the outcome in experiment [2], in experiment [4], in [5], in experiment [10] and in [7] was inactive.
As to `CCOc1cc(C(C)(C)C)ccc1C1COC(c2c(F)cccc2F)=N1` (configuration not stated), the compound was classed as inactive in [2], in experiment [4], in experiment [5], in [6], in experiment [7] and in experiment [8].
For the compound `CCSC(=O)N1CCCCCC1`, the call in [2], in experiment [3], in experiment [4], in experiment [5], in experiment [6] and in [7] was inactive. Besides, the result in experiment [8] and in [9] was inactive.
As to `Cc1cc(C)nc(Nc2ccccc2)n1`, the outcome in [2], in experiment [4], in [5], in [7] and in experiment [9] was inactive.
With `Cc1ccc(N=CN(C)C=Nc2ccc(C)cc2C)c(C)c1`, the outcome in experiment [2], in experiment [4], in [5], in [10], in experiment [7] and in experiment [8] was inactive.
As to `COP(=S)(OC)Oc1ccc([N+](=O)[O-])c(C)c1`, the compound was called inactive in [2], in experiment [3], in experiment [4], in experiment [5], in experiment [10] and in experiment [7]. In [8], the compound was classed as inactive.
`C=C(C)CN(CC)c1c([N+](=O)[O-])cc(C(F)(F)F)cc1[N+](=O)[O-]`: the call in experiment [2], in [4], in [5], in experiment [10], in [6] and in experiment [7] was inactive.
As for `CCN(CC)c1nc(C)cc(OP(=S)(OC)OC)n1`, the outcome in experiment [2], in [4], in experiment [5], in [7] and in experiment [9] was inactive.
`CNC(=O)N(C)c1nnc(C(C)(C)C)s1`: the compound was classed as inactive in experiment [2], in experiment [4], in experiment [5], in experiment [10], in experiment [7] and in experiment [9].
Consider `CCCN(CC)CC1COC2(CCC(C(C)(C)C)CC2)O1` (configuration not stated), for which the call in experiment [2], in experiment [3], in [4], in experiment [5], in [7] and in experiment [8] was inactive. Besides, the compound was classed as inactive in experiment [9].
In the case of `CC(C)Nc1nc(Cl)nc(NC(C)C)n1`, the result in experiment [2], in experiment [4], in [5], in experiment [7] and in experiment [8] was inactive.
As to `CCCCC(O)(Cn1cncn1)c1ccc(Cl)cc1Cl` (configuration not stated), the call in experiment [2], in experiment [4], in experiment [5], in experiment [6], in experiment [7] and in [8] was inactive.
Consider `COc1cc(OC)nc(NC(=O)NS(=O)(=O)c2ncccc2OCC(F)(F)F)n1`, for which the compound was classed as inactive in experiment [2], in experiment [3], in experiment [4], in experiment [5], in experiment [6] and in experiment [7]. Moreover, in experiment [9], the outcome was inactive.
For `CCC(C)n1c(=O)[nH]c(C)c(Br)c1=O` (configuration not stated), the compound was classed as inactive in [2], in experiment [3], in [4], in experiment [5], in experiment [7] and in experiment [9].
`COC(=O)NS(=O)(=O)c1ccc(N)cc1`: the outcome in experiment [2], in experiment [3], in experiment [4], in experiment [5], in experiment [6] and in experiment [7] was inactive. Besides, the compound was called inactive in experiment [9].
